In the library only some 28% were active in any assay of this set; here they are far more common.
CYP2C19 act – increases human CYP2C19 enzyme activity | 96,000 tested, under 10 active | AID 1025 | activation factor at 5 µM | recombinant CYP2C19, luciferin-H EGE luminescence; hits give high values; 0 = fully inhibited enzyme, 1 = untreated enzyme | P33261;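 active = activation factor of at least 2 at 5 µM in the primary screen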;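 note: 0 = wells with 2.5 mM tranylcypromine and 1 = vehicle-only wells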
CD11b adhes enh – enhancers of human CD11b/CD18 binding to fibrinogen; P05107+P11215; K562 CD11b/CD18 adhesion to fibrinogen, ATPlite luminescence; activation, % at 10 µM; 93,000 compounds, 0.07% hits; AID 1499;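 active = 10 µM primary screen giving 50% or more activity, confirmed by 40% or more on retest at that dose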
CYP2C9 inh – inhibitors of human CYP2C9 | P11712 | inhibition, % at 5 µM | CYP2C9 Supersomes, luciferin-H conversion, luminescence | AID 777 | 96,000 compounds, 20% hits;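 active = blocking of liver enzyme CYP2C9 beyond about 50% at 5 µM, limit read from the data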
Target sequence (P11712 whole entry, looked up): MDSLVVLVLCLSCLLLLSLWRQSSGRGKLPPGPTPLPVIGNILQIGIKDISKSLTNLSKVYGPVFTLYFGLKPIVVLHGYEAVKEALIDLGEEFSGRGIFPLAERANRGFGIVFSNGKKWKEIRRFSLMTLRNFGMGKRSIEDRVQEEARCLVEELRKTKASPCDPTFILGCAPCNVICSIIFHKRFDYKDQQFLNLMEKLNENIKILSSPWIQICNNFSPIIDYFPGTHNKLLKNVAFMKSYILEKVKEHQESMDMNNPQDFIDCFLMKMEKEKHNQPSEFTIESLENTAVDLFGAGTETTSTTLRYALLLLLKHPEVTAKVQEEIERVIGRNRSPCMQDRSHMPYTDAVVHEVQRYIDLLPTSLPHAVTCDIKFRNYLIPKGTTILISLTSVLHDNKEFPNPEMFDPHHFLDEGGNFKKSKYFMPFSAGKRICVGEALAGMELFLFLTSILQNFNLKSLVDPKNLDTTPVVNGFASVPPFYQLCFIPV
CYP2C19 inhib – inhibitors of human CYP2C19; P33261; CYP2C19 Supersomes, luciferin-H EGE luminescence, 30 min; inhibition, % at 5 µM; 96,000 compounds, 21% hits; AID 778;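 active = CYP2C19 inhibition above a set limit at 5 µM in the primary screen, cut at about 50% in these data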;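 note: plate controls were negative control wells for no effect and 2.5 mM tranylcypromine positive control for full effect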
CD11b adhes inh – CD11b/CD18-fibrinogen binding inhibition; P05107+P11215; K562 CD11b/CD18 adhesion to fibrinogen, ATPlite luminescence; Mn2+ added to activate the integrin; inhibition, % at 10 µM; 93,000 compounds, 0.54% hits;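 active = primary inhibition of 50% or more at 10 µM, then 40% or more on retest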
CYP2C9 act – activators of human CYP2C9; AID 1024; activation factor at 5 µM; recombinant CYP2C9, luciferin-H conversion, luminescence; hits give high values; factor 1 = untreated enzyme, 0 = blocked; 96,000 compounds, 1.4% hits; P11712;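 active = activation factor of 2 or more for CYP2C9 at a 5 µM dose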;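 note: 0 = sulfaphenazole-blocked wells and 1 = vehicle-only wells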
* hit, by the source's call; nt = no result given.

SMILES	CYP2C19 act	CD11b adhes enh	CYP2C9 inh	CYP2C19 inhib	CD11b adhes inh	CYP2C9 act
CC1(C)C=Cc2c(c3ccccc3[nH]c2=O)O1	0.8	-3	34	18	19	0.7
Cc1cccc(C)c1N1CCN(c2nc(N(C)C)oc(=O)c2C#N)CC1	0.1	nt	74*	95*	nt	0.3
CC1(C)Cc2cccc(OCC(=O)N3CCN(S(=O)(=O)c4ccccc4)CC3)c2O1	0.7	0	-18	31	6	1.2
CCOC(=O)c1cc2sc(C)cc2n1CC(=O)NCCc1ccccc1	0	4	46	100*	-22	0.5
Cc1ccc(OCc2ccc(C(=O)Nc3nc4ccccc4n3Cc3ccccc3)o2)c([N+](=O)[O-])c1	0.8	3	63*	21	-1	0.4
COc1cc(S(=O)(=O)N2CCOCC2)ccc1NC(=O)COC(=O)c1ccccn1	1	-3	20	4	-9	0.8
COc1ccc(CNC(=O)CCc2c(C)nc3ncnn3c2C)cc1	1.1	-1	-5	-11	-5	1.1
COCCNC(=O)Nc1ccc2nc(-c3cccs3)c(-c3cccs3)nc2c1	1	3	52*	2	-3	0.5
CC1(C)CSC(=S)N1S(=O)(=O)c1ccccc1	0.2	-2	31	75*	-13	0.7
Cc1cc(=O)oc2cc(OCC(=O)NCc3ccncc3)ccc12	0.3	-2	91*	65*	5	0.1
CCc1cc2cccc(C)c2nc1SCC(=O)NNC(=O)c1ccco1	1.2	2	-48	-17	-1	1.5
COCCCNC(=O)CN(c1ccc(OC)cc1)S(=O)(=O)c1ccc(NC(C)=O)cc1	0.6	2	36	40	8	0.6
CCC(C)(C)C(=O)Nc1ncc(S(=O)(=O)c2ccc([N+](=O)[O-])cc2)s1	0.7	-5	26	27	28	0.7
CCc1cccc(NC(=O)CS(=O)Cc2nc(-c3ccc(C)cc3)oc2C)c1 (stereo not drawn)	0.2	6	88*	77*	9	0.1
CCC(c1nnnn1Cc1ccco1)N(CCN1CCOCC1)Cc1cc2cc(C)ccc2[nH]c1=O (stereo not drawn)	0.8	2	15	20	1	0.8
COc1nnc(-c2ccc(N3CCCCC3)c(NC(=O)C3CCCCC3)c2)c2ccccc12	0.8	-7	40	24	67	0.6
Cc1ccc(-n2nc(C(=O)O)c3ccccc3c2=O)cc1C	1.1	-8	15	-12	-17	0.9
Cc1ccc(OCc2nnc(SCC(=O)NCc3ccccc3)n2C)cc1	0.9	-2	22	7	-13	0.8
COc1ccccc1C(c1nnnn1CCc1ccccc1)N1CCCCCC1 (stereo not drawn)	0.8	-2	38	15	-4	0.6
CCc1ccc2oc(=O)cc(CN(C)Cc3ccccc3)c2c1	1	-5	16	5	27	0.8
Cc1cc2c(cc(C(=O)NCCCN3CCOCC3)n2Cc2ccc(Cl)cc2)o1	0.6	nt	50	45	nt	0.5
CCOc1ccc(C(C)NC(=O)Nc2ccccc2C(=O)OC)cc1 (stereo not drawn)	0.3	-4	41	70*	5	0.6
Cc1nnc(C)n1N1C(=O)c2cccc3cccc(c23)C1=O	0.4	-3	81*	62*	0	0.2
c1cc(C(c2nnnn2C2CCCC2)N2CCOCC2)ccn1 (stereo not drawn)	0.2	1	28	83*	7	0.7
COc1ccc(C2C(C#N)=C(N)N(c3sc4c(c3C#N)CCCC4)C3=C2C(=O)CC(C)(C)C3)cc1OC (stereo not drawn)	0.4	0	86*	62*	3	0.1
SMILES	CYP2C19 act	CD11b adhes enh	CYP2C9 inh	CYP2C19 inhib	CD11b adhes inh	CYP2C9 act
Cc1ccc(C)c(-n2cc(-c3ccc(Cl)cc3)nc2SCC(=O)NC2CCS(=O)(=O)C2)c1 (stereo not drawn)	nt	6	nt	nt	1	nt
C=CCn1c(SCc2csc(-c3ccc(Cl)cc3)n2)nnc1-c1ccccc1OC	nt	7	nt	nt	24	nt
Oc1cccc(C(=S)N2CCN(Cc3ccccc3)CC2)c1	0	-3	68*	100*	-6	0.3
Cn1nnnc1SCc1cccc(CSc2nnnn2C)n1	0	0	-2	98*	0	1
N#Cc1cccc(NC(=O)CCn2ccnc2)c1	0	4	87*	95*	-29	0.1
O=C(Nc1ccncc1)C1COc2ccccc2O1 (stereo not drawn)	0	-2	52*	96*	-6	0.5
CC(=O)[C@H]1[C@@H]2C(=O)N(c3cccc(Cl)c3)C(=O)[C@@H]2[C@H]2c3ccccc3C=CN21	0.7	3	10	27	16	0.9
Nn1c(SCC(=O)Nc2ccc3c(c2)OCO3)nnc1-c1ccc(Cl)cc1	1.1	-2	4	-13	-15	1
COC(=O)c1cc(NCc2cccs2)ccc1N1CCOCC1	0.2	-2	64*	77*	-2	0.4
CCOC(=O)CSc1nc2cc(OCC)ccc2cc1C#N	0.8	9	49	15	-16	0.5
Cn1c(Cn2c(=O)sc3ccccc32)nnc1SCc1ccccc1F	0.5	-2	36	52*	-24	0.6
O/N=C1\CC/C(=N\O)c2nn(-c3ccc(Cl)cc3Cl)nc21	1.1	2	16	-9	6	0.8
COc1ccc(CC(=O)Nc2cc(C)on2)cc1OC	0.9	0	10	13	6	0.9
COC(=O)c1ccc(/C=N\NC(=O)c2ccc(C)cc2Cl)cc1	0.9	nt	39	12	nt	0.6
O=C(CSc1nnc(-c2ccco2)o1)N1c2ccccc2CCc2ccccc21	0.1	6	97*	89*	11	0
Cc1c(C(=O)c2no[n+]([O-])c2C(=O)c2cnn(C)c2C)cnn1C	0.6	-4	27	38	-13	0.7
CN(C)C(CNS(=O)(=O)c1ccc(Cl)cc1)c1cccnc1 (stereo not drawn)	0.5	1	16	52*	-4	0.8
O=C(NCCCN1CCN(c2cccc(Cl)c2)CC1)c1ccc(N2CCCC2=O)cc1	0.5	2	66*	49	-15	0.3
Cc1ccc(Nc2nc(CSc3nnnn3-c3ccccc3)cs2)cc1	0.6	-5	-68	35	46	1.7
CCN(CC)S(=O)(=O)c1cccc(-c2nnc(SCCOc3ccc(Cl)cc3)o2)c1	0.4	1	-97	61*	21	2*
COCCNC(C)C(=O)Nc1ccc(Br)cc1 (stereo not drawn)	0.8	0	0	17	-3	1
Cc1nc2ccc(F)cc2cc1C(=O)NC(C)C	0.9	0	-3	12	0	1
Cc1ccc(Cl)cc1NC(=O)Cn1cccc1	0.8	4	6	20	-9	0.9
O=C(Cn1nnc(-c2cccc(C(F)(F)F)c2)n1)N1CCOCC1	1	-1	-230	-1	5	3.3*

Screening results (PubChem)
